# Test results: the supplement of paper PMC4962491
# ± gives the standard deviation of the averaged measurements. In all, about 1,600 compounds were measured (“mitochondrial oxygen consumption rate normalised to cell number, Z score over the library”: median about 0.065, lowest 2% from about -2.2 on). Many of the other results were omitted from the sample, so the lowest values are more common in it than they were.
# System: FaDu
# Assay: mitochondrial oxygen consumption rate normalised to cell number, Z score over the library; higher = higher oxygen consumption (negative = OCR reduction)
# Conditions: treatment time 24 h; assay medium: 5 mM galactose, 5 mM pyruvate, 4 mM glutamine; 10 µM
# Method: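 Primary screen: FaDu cells were incubated 24 h with Pharmakon 1600 / TDI oncology set compounds at 2 or 10 uM. Mitochondrial-specific OCR (basal minus 2 uM antimycin A) was measured on a Seahorse XF96 in assay medium with 5 mM galactose, 5 mM pyruvate and 4 mM glutamine, then corrected for Hoechst cell number and expressed as a Z score […]. Compounds that cut cell number by >66% were excluded. Two repeats.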
row,Compound,mitochondrial oxygen consumption rate normalised
1,S=C=NCc1ccccc1,-4.7 ± 0.66
2,CN1CCN(C(=O)O[C@H]2c3nccnc3C(=O)N2c2ccc(Cl)cn2)CC1,-0.823 ± 0.029
3,CN(C)C(=S)SSC(=S)N(C)C,0.578 ± 0.018
4,CC(=O)Oc1ccc(Cl)c2cccnc12,-3.19 ± 0.57
5,CCNC1(c2cccs2)CCCCC1=O (stereo unspecified),-0.924 ± 0.92
6,CNC(C)C(O)c1ccccc1 (stereo unspecified),0.176 ± 0.34
7,CN(C)C(=O)Oc1cccc([N+](C)(C)C)c1,0.321 ± 1.4
8,C1CCc2nnnn2CC1,-0.625 ± 0.34
9,O=c1[nH]c(=O)n(Cl)c(=O)n1Cl,0.623 ± 1.2
10,O=c1[nH]c2ccccc2n1C1CCN(CCCC(c2ccc(F)cc2)c2ccc(F)cc2)CC1,-2.35 ± 0.37
11,O=c1[nH]c2ccccc2n1CCCN1CCC(n2c(=O)[nH]c3cc(Cl)ccc32)CC1,-0.0948 ± 0.24
12,Nc1ccc([As](=O)(O)O)cc1,0.928 ± 0.83
13,N.N.[Cl][Pt][Cl] [Cisplatin],-0.167 ± 0.0067
14,N.N.[Cl][Pt][Cl],0.355 ± 0.5
15,COc1cc([C@@H]2c3cc4c(cc3[C@H](O)[C@H]3COC(=O)[C@H]23)OCO4)cc(OC)c1OC,-0.645 ± 0.1
16,CCC1(CC)C(=O)C=CNC1=O,0.538 ± 1.2
17,CC[C@H]1CN2CCc3cc(OC)c(OC)cc3[C@@H]2C[C@@H]1C[C@H]1NCCc2cc(OC)c(OC)cc21,-5.13 ± 0.2
18,CCOC(=O)NC(=S)Nc1ccccc1NC(=S)NC(=O)OCC,-0.249 ± 0.0062
19,NCc1cccnc1,0.0684 ± 1.5
20,CC(=O)NC1CCSC1=O (stereo unspecified),0.219 ± 0.66
21,COC(C)(C)CCC[C@H](C)C/C=C/C(C)=C/C(=O)OC(C)C,0.396 ± 0.11
